Screens (PubChem)
Rows were chosen to be rich in hits. Some 19% of all compounds tested hit in one or more screens of this group.
KB-3-1 tox = kills parental KB-3-1 adenocarcinoma cells. AID 1347075. 400,000 compounds, 1.4% hits. KB-3-1 viability, CellTiter-Glo ATP luminescence, 72 h. Potency, µM (series often up to 46.1 µM), usual class: cytotoxic; also: nearly all actives have a fitted effect of over 60% in size
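Cytotoxicity measured as CellTiter-Glo luminescence after 72 h at 37 C. Compound titrations were pinned onto drug-naive KB-3-1 parental adenocarcinoma cells grown in DMEM with 10% FBS, and normalized data fitted to concentration-response curves.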
HT1080 IDH1KD tx = kills HT-1080 cells with IDH1 knockdown | HT-1080 IDH1 knockdown viability, ATP luminescence, 48 h | Potency, µM (highest dose often 46.1 µM), without a hit: at the top dose activity, negative = toxicity, hits mostly cytotoxic | 360,000 compounds, 2% hits;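 also: 0% = DMSO wells and -100% = cell-free medium wells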
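Using the IDH1-knockdown HT-1080 line run in the same batch and compound series as the NT line, viability after 48 h at 37 °C was determined by CellTiter-Glo luminescence and expressed as % activity.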
DT40 TDP1 CPT = growth inhibition of DT40 Tdp1-/-;hTDP1 cells with camptothecin (screen for TDP1 inhibitors) | chicken DT40 Tdp1-/-;hTDP1 cells + 20 nM CPT, ATP luminescence, 48 h | Potency, µM (doses to about 46.2 µM), for inactives: top-dose activity change, negative = growth inhibition, usual class: inhibitors | 420,000 compounds, 12% hits | AID 686979; also: nearly all actives have a fitted effect of over 55% in size
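Cell growth measured by CellTiter-Glo luminescence after a minimum 48 h, 37 C compound exposure with 20 nM CPT in Tdp1-knockout DT40 cells stably expressing hTDP1, seeded 400/well; qHTS titration format.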
HT1080-NT tox = kills 2HG-producing HT-1080-NT fibrosarcoma cells | Potency, µM (series often up to 46.1 µM), for the others: top-dose activity, negative = less viability, actives largely listed as cytotoxic | 360,000 compounds, 1.6% hits | AID 686970 | HT-1080-NT fibrosarcoma viability, CellTiter-Glo ATP luminescence, 48 h;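 also: NT is the 2HG producing partner of a matched IDH1 knockdown line; 0% = DMSO-treated cells and -100% = media-only wells without cells; nearly all actives have a fitted effect of over 55% in size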
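HT-1080-NT; 750 cells/well; 5% FBS RPMI; 48 h compound, 37 degrees C; CellTiter-Glo luminescence; curve fitting and curve-class assignment.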
KB-V1 MDR tox = kills drug-selected multidrug resistant KB-V1 cells; KB-V1 MDR cells viability, CellTiter-Glo, 72 h; Potency, µM (series often up to 46.1 µM), hits mostly cytotoxic; 400,000 compounds, 3.4% hits; also: nearly all actives have a fitted effect of over 60% in size
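Readout: CellTiter-Glo luminescence, 10 min after addition. Cells: KB-V1 MDR subline, 72 h at 37 degrees C with compound. Analysis: corrected, normalized data fitted to concentration-effect curves.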
TDP1 cell noCPT = qHTS for Inhibitors of human tyrosyl-DNA phosphodiesterase 1 (TDP1): qHTS in cells in absence of CPT; DT40 Tdp1-/- hTDP1 cells, no CPT, ATP luminescence, 48 h; AID 686978, 2013; Potency, µM (top dose mostly 46.2 µM), inactives show top-dose activity change, negative = growth inhibition, most hits filed as inhibitors; 420,000 compounds, 15% hits; also: nearly all actives have a fitted effect of over 55% in size
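DT40 Tdp1-/-;hTDP1 cells, no CPT (DMSO vehicle only), 400 cells/well; compounds pin-transferred; ≥48 hr, 37 °C; CellTiter-Glo 30 min RT dark, luminescence read.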
* marks the source's active call; other numbers are inactive results; i = inactive; ? = inconclusive; · = not tested or not shown; + = active, no number; [ ] = dose if it differs, or a comment. Calls follow the shape of the dose curve; as a rule, active = well fitted curve in the direction sought with a large enough effect; inconclusive = small, poorly fitted or top-dose-only effect, or another doubt; inactive = no such curve, though single readings can be large; an effect the other way counts as inactive or inconclusive. Unless noted, % is scaled to controls: 0 for no effect and ±100 for the full control effect; potency is read from the fitted curve at half-maximal effect.

SMILES | KB-3-1 tox | HT1080 IDH1KD tx | DT40 TDP1 CPT | HT1080-NT tox | KB-V1 MDR tox | TDP1 cell noCPT
CCOc1ccc(NC(=O)Cn2cc(C(=O)c3ccc(CC)cc3)c(=O)c3cc4c(cc32)OCO4)cc1 | i | · | ? | · | ? | ?
Cc1cc2nccc(C)c2cc1C | i | · | 3% | · | i | -3%
Cc1nn(-c2ccccc2)c(C)c1NC(=O)COC(=O)c1ccc(Cl)c(S(N)(=O)=O)c1 | i | -5% | -3% | -4% | i | -6%
COc1ccc(-c2[nH]c(-c3ccc(C)cc3)nc2SCC(=O)Nc2nccs2)cc1 | ? | ? | ? | ? | 23µM* | ?
CCc1ccc(NS(=O)(=O)c2ccc3[nH]c4c(c3c2)CCCCCC4)cc1 | i | · | ? | · | i | ?
CC(=O)c1nn(-c2cccc(Br)c2)cc1C(=O)c1ccccc1 | i | ? | -2% | ? | i | -20%
C=CCC[C@@H](Cc1ccc(F)cc1)C(=O)OC[C@@H](Cc1c[nH]c2ccccc12)NC(=O)[C@H](CC=C)CC(=O)N(CCO)Cc1ccccc1 | ? | ? | 21µM* | 16µM* | 21µM* | ?
CC(O)(c1ccccc1)c1nc(-c2ccncc2)cs1 (stereo unspecified) | i | 0% | 4.1µM* | + | ? | ?
COc1ccc(Oc2ccc(/C=C/C(=O)c3cccc(OC)c3)cc2[N+](=O)[O-])cc1 | ? | ? | 7.3µM* | ? | ? | 7.3µM*
OCCSc1ncnc2c1oc1ccccc12 | i | 1% | -9% | 0% | i | -16%
CCOC(=O)C1CCN(C(=O)c2ccc3c(c2)N=C(CC)c2cc(C)ccc2S3)CC1 | i | · | 15µM* | · | i | ?
COCOc1ccc(-c2oc3c(C/C=C(\C)CCC=C(C)C)ccc(O)c3c(=O)c2OCOC)c(OCOC)c1 | i | 1% | -3% | -2% | i | ?
O=C(COc1ccc(Cl)cc1)NNC(=S)NCc1ccccc1 | i | -17% | ? | -10% | ? | ?
COc1ccc(-c2n[nH]c3c2C(c2ccc(O)cc2)N(c2ccc(Br)cc2)C3=O)cc1 (stereo unspecified) | · | · | 18µM* | · | · | ?
O=C1CCC(C(=O)N2CCN(c3cnccn3)CC2)CN1CCc1ccc(Cl)cc1 (stereo unspecified) | · | 12% | 2% | -11% | · | -6%
O=S(=O)(c1ccc(C(F)(F)F)cc1)N1CCN(CCc2ccccc2)CC1 | i | 1% | -11% | 2% | i | -29%
CCN1C(=O)[C@H]2[C@@H](c3ccc(C)cc3)N3C(=O)N(c4ccc(C)cc4)C(=O)[C@@]3(CC)[C@H]2C1=O | i | 23% | -6% | 2% | i | -16%
O=C(CSc1ccccc1)NCc1ccc2c(c1)CCN2C(=O)c1ccc(Cl)cc1 | i | · | -12% | · | i | ?
O=C(NCC(c1cccnc1)N1CCN(c2ccccc2F)CC1)c1ccco1 (stereo unspecified) | i | 2% | ? | 1% | i | 23µM*
O=C(CNC(c1ccccc1)c1ccccc1)Nc1ccccc1F | i | -8% | ? | -9% | i | ?
COc1ccc(OC)c(NC(=O)CCn2ccnc2)c1 | i | 13% | 0% | 2% | i | -15%
O=c1c2cn[nH]c2nc(SCc2cccc(Br)c2)n1-c1ccc(Cl)cc1 | i | · | ? | · | i | ?
Cc1cccc(OCC(=O)Nc2nc(-c3ccncc3)cs2)c1 | ? | 4% | -28% | 15% | i | ?
CCCNC(=O)C1CC(=O)N(c2ccc(OCc3ccc(Cl)cc3)cc2)C1 (stereo unspecified) | i | -4% | ? | -16% | ? | 8.2µM*
CCOc1ccc(Nc2cc(C)nc3nc(Cc4ccc(Cl)cc4)nn23)cc1 | i | · | ? | · | i | 0%
SMILES | KB-3-1 tox | HT1080 IDH1KD tx | DT40 TDP1 CPT | HT1080-NT tox | KB-V1 MDR tox | TDP1 cell noCPT
CCOc1ccc2nc(N/C(N)=N/S(C)(=O)=O)nc(C)c2c1 | ? | 1% | -1% | 6% | i | -27%
COCC(=O)OC/C(O)=C(\C#N)c1nc2ccccc2[nH]1 | ? | -9% | 2.9µM* | -7% | i | 2.6µM*
OC(COc1cccc2ccccc12)CN1CCN(c2ccccc2Cl)CC1 (stereo unspecified) | i | ? | 18µM* | ? | i | ?
CCCN(CC(=O)Nc1ccc(C)cc1Br)CC(=O)Nc1ccc(F)c(F)c1F | i | -15% | ? | -3% | 8.2µM* | 18µM*
Cc1c(-c2nnc(SCC(=O)Nc3ccccc3F)o2)nnn1-c1ccc(F)cc1 | · | · | -15% | · | · | -9%
COc1cc(OC)nc(Oc2ccccc2C(=O)Oc2cccc(C)c2)n1 | i | -13% | ? | -10% | i | ?
CCc1ccc(CNC(=O)c2ccc(NC(=O)N3CCCCc4ccccc43)cc2)cc1 | i | · | 21µM* | · | i | ?
O=C(NCC1CC1)C1Cc2c(-c3ccc4c(c3)OCO4)ccnc2O1 (stereo unspecified) | i | -17% | ? | -11% | ? | 18µM*
COc1ccc(NC(=O)Nc2cccc3c2O[C@H](CN(C)S(=O)(=O)c2ccccc2)[C@@H](C)CN([C@H](C)CO)C3=O)cc1 | i | ? | 18µM* | -8% | i | ?
COc1ccc(/C=C/C(=O)c2ccccc2O)cc1 | i | 1% | ? | 10% | i | ?
CCc1ccc(NC(=O)CSc2ccc(-c3sc(C)nc3C)nn2)cc1 | i | ? | ? | -18% | i | ?
CN(CC(=O)Nc1ccc(F)cc1)C(=O)COC(=O)Cc1c(F)cccc1Cl | i | -3% | -12% | -5% | i | 6.5µM*
CCN(CC)c1ccc(/C=C/c2ccnc3ccccc23)cc1 | ? | · | ? | · | i | 18µM*
Cc1ccc2c(c1)CN(C(=O)CC(c1ccccc1)c1ccco1)CC(C)O2 (stereo unspecified) | · | · | 0%[9.04 µM] | · | · | ?
COc1ccc(OCC(=O)c2c(O)c3ccccc3oc2=O)cc1 | ? | -1% | ? | -5% | 21µM* | -26%
Cc1ccc(C(=O)NCCc2csc(-c3cccnc3)n2)cc1 | i | 13% | ? | -4% | i | ?
Cc1ccc(-c2nnn3c2nc(NCc2ccc4c(c2)OCO4)c2ccccc23)cc1 | i | · | ? | · | i | ?
